The values that follow come from PubChem BioAssay AID2018 (Sanford-Burnham Center for Chemical Genomics, 2009).

In all, about 1,200 compounds went through this assay and about 600 (50%) were called active. The set was probably picked from earlier hits. The list shows a part of the results. Measured potencies and affinities stand elsewhere. Unmarked numbers belong to inactive results. Rule as the data show it: active = inhibition above about 42%; inactive = the rest.

A word on the inhibition: it is the relative decrease from the control value, in per cent.

SUMO-conjugating enzyme UBC9 (Homo sapiens), sequence (P63279 whole entry, looked up): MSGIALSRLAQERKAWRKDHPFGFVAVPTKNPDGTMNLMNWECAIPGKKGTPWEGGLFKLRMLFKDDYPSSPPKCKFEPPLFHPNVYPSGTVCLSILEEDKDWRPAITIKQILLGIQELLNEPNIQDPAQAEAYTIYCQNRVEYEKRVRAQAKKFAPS

This assay concerns the target SUMO-conjugating enzyme UBC9 (Homo sapiens) (UniProt P63279). In words: blockers of UBC9-mediated SUMO conjugation – biochemical, AlphaScreen, SUMOylation inhibitor project, confirmation (AID 2018). The settings on record: AlphaScreen in vitro SUMOylation assay; at 35 µM; active compounds read high. (Alpha assays give light when donor and acceptor beads are brought close together.)
`O=C(O)CC1OCC=C2CN3CCC45C6=CC(=O)C(=O)C([N+](=O)[O-])=C6NC4C1C2CC35` (centres undefined): the inhibition is 102% (active).
The result for `CCCNC(=O)c1c(N)n(Cc2ccc3c(c2)OCO3)c2nc3ccccc3nc12` reads 13.5%; that for `Cn1c(O)c(/C=C2\N=c3ccccc3=C2CCNC(=S)NC2CC2)c(=O)n(C)c1=O`, 58.6% (active).
Take `Cc1c(CC(=O)N2C[C@H]3C[C@@H](C2)c2cccc(=O)n2C3)c(=O)oc2c(C)c(O)ccc12`: the inhibition is 54.2% (active).
The result for `Nc1c(C(=O)NC2CCCC2)c2nc3ccccc3nc2n1CC1CCCO1` (centres undefined) reads 100% (active); that for `CN1CCc2nc3sc(C#N)c(N)c3c(-c3cccs3)c2C1`, 29.8%; that for `CN1C[C@H](CO)C=C2c3cccc4[nH]cc(c34)C[C@H]21`, 10.8%.
The value for `CC(C)CCNC(=O)c1c(N)n(Cc2ccc3c(c2)OCO3)c2nc3ccccc3nc12` was 18.5%.
The value for `CN1CCN(c2ccc3nccnc3c2)CC1` was 6.7%; that for `Cc1ccsc1C(=O)C1CCCN(Cc2ccc(-n3cccn3)cc2)C1` (centres undefined) was -14.4%; that for `CCCCCn1c(N)c(C(=O)NCc2cccs2)c2nc3ccccc3nc21` was 9.5%.
Regarding `CCCNC(=O)c1c(N)n(CC2CCCO2)c2nc3ccccc3nc12` (centres undefined), the inhibition was -23.2%.
The result for `CC(=O)c1ccc2c(c1)C1C(Cl)C(Sc3ccccc3[N+](=O)[O-])CC1C(c1ccccc1[N+](=O)[O-])N2` (centres undefined) reads 38.6%; that for `CCCCn1c(NS(=O)(=O)c2ccccc2)c(C(=O)OCC)c2nc3ccccc3nc21`, 101% (active).
The result for `CCC(C)NC(=O)c1c(N)n(Cc2ccc3c(c2)OCO3)c2nc3ccccc3nc12` (centres undefined) reads 11%; that for `CN1CCC2(CC1)C(C#N)=C(N)NC(S)=C2C#N`, 38.8%; that for `CCCCn1c(N)c(C(=O)NCc2cccs2)c2nc3ccccc3nc21`, 51.4% (active).
The value for `Nc1c(C(=O)NCCCc2ccccc2)c2nc3ccccc3nc2n1Cc1cccs1` was -10.2%.
For the compound `COCCCn1c(N)c(C(=O)OCCOC)c2nc3ccccc3nc21`, the inhibition was 10.5%.
For the compound `Cc1cc(/C=C2\C(=O)NC(=O)N(Cc3ccccc3)C2=O)c(C)n1-c1ccc(Cl)c(C(=O)O)c1`, the inhibition is 102% (active).
The value for `CC(C)CCn1c(N)c(C(=O)NCc2cccs2)c2nc3ccccc3nc21` was 4.2%.
With `COc1ccc(Cc2nccc3cc(OC)c(OC)cc23)cc1OC`, the inhibition was 37.6%.
The result for `CC(C)OCCCNC(=O)c1c(N)n(CC2CCCO2)c2nc3ccccc3nc12` (centres undefined) reads -76.6%; that for `COCCCn1c(N)c(C(=O)NCc2ccco2)c2nc3ccccc3nc21`, -8.5%; that for `COc1cc(Cn2c(N)c(C(=O)NCc3ccco3)c3nc4ccccc4nc32)cc(OC)c1OC`, 50.8% (active).
Regarding `Cc1[nH]n(-c2ccccc2)c(=O)c1C(c1ccc([N+](=O)[O-])cc1)c1c(C)[nH]n(-c2ccccc2)c1=O`, the inhibition is 102% (active).
The result for `CC(C)CCNC(=O)c1c(N)n(CC2CCCO2)c2nc3ccccc3nc12` (centres undefined) reads -37.9%; that for `CCN(CC)c1ccc([N+](=O)[O-])c2cccnc12`, 33.7%; that for `CCOC(=O)c1c(NC(=O)c2c(N)n(CCCOC)c3nc4ccccc4nc23)sc2c1CCCC2`, 41.9%.
The value for `CCCCn1c(NS(=O)(=O)c2ccc(C)cc2)c(C(=O)OCC)c2nc3ccccc3nc21` was 28.2%; that for `CCCCn1c(NC(=O)c2ccco2)c(C(=O)OCC)c2nc3ccccc3nc21` was 62.6% (active).
The value for `c1ccc2c(NC3=NCCS3)cccc2c1` was 19.6%; that for `CC(C)[C@H]1C(=O)N2CCC[C@H]2[C@]2(O)O[C@](NC(=O)[C@@H]3C=C4c5cccc6[nH]cc(c56)C[C@H]4N(C)C3)(C(C)C)C(=O)N12` was 54.8% (active).
Turning to `COc1ccc(OC)c(N2C(=O)NC(=O)/C(=C/c3ccc([N+](=O)[O-])s3)C2=O)c1`, the inhibition was 86.3% (active).
The result for `CC(C)CNC(=O)c1c(N)n(Cc2ccc3c(c2)OCO3)c2nc3ccccc3nc12` reads -19.8%; that for `COc1ccc(Cn2c(N)c(C(=O)NCc3ccco3)c3nc4ccccc4nc32)cc1`, -14.9%.
Regarding `CCCCNC(=O)c1c(N)n(CCCOC)c2nc3ccccc3nc12`, the inhibition was 102% (active).
The value for `CCCCn1c(N)c(C(=O)OCC2CCCO2)c2nc3ccccc3nc21` (centres undefined) was 25.4%.
The value for `CC(=O)c1ccc2c(c1)C1C(Cl)C(Sc3ccccc3[N+](=O)[O-])CC1C(C(=O)O)N2` (centres undefined) was 102% (active); that for `CN1CCN(c2ccc(S(C)(=O)=O)cc2[N+](=O)[O-])CC1` was -12.2%; that for `O=C(O)CCn1cc(C=C2C(=O)NC(=O)NC2=O)c(-c2ccc(Br)cc2)n1` was 1%.
The result for `COCCNC(=O)c1c(NC(=O)c2ccco2)n(Cc2ccccc2)c2nc3ccccc3nc12` reads -28.4%; that for `COCCCn1c(N)c(C(=O)NCCC(C)C)c2nc3ccccc3nc21`, -40.9%.
As for `O=C(c1cccn2c(=O)c3ccc(Cl)cc3nc12)N1CCC2(CC1)OCCO2`, the inhibition was 20.5%.
As to `CCC(C)NC(=O)c1c(N)n(CCCOC)c2nc3ccccc3nc12` (centres undefined), the inhibition is 74% (active).
As to `COCCNC(=O)c1c(N)n(CCC(C)C)c2nc3ccccc3nc12`, the inhibition is -54.5%.
In the case of `CCOCCCn1c(N)c(C(=O)Nc2sc3c(c2C(=O)OC)CCCC3)c2nc3ccccc3nc21`, the inhibition is 47% (active).
The value for `COCCCn1c(N)c(C(=O)Nc2ccccc2)c2nc3ccccc3nc21` was -4.1%; that for `CCC(C)NC(=O)c1c(N)n(CC2CCCO2)c2nc3ccccc3nc12` (centres undefined) was 101% (active).
